# Legend:
# Assay in all cases: DAPPL (digital affinity profiling via proximity ligation, sequencing); 10 mM Tris-HCl pH 7.5, 50 mM NaCl, 1 mM DTT, 4% glycerol, room temperature, 30 min; GST-TFs on glutathione beads, 16-mer random dsDNA library, 0.1% formaldehyde crosslink after washing; high values mean tight binding
# FLI1 = target: T1, FLI1 (Homo sapiens, UniProt Q01543 1-452); details: protein: recombinant; tags: N-terminal GST; dsDNA, one strand shown
# T1 sequence: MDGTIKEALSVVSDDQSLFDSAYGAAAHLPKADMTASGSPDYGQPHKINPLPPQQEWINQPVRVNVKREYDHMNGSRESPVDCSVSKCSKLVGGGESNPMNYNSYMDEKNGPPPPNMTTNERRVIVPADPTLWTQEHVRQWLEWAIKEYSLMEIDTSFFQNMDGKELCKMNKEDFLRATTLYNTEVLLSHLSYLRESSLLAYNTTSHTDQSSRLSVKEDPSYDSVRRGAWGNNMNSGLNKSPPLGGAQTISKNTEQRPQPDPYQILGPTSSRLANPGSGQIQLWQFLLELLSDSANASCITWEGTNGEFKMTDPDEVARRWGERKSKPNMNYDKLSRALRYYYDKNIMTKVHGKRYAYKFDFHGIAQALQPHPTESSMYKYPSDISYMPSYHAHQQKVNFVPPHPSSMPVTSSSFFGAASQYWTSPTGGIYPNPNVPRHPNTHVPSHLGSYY
# Procedure, shortened: (§1)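 Yeast served to express human transcription factors as GST fusions, which were then captured on glutathione beads and labelled with DNA barcodes. Pooled with a tag-only sample, they were incubated with 200 nmole of a 16-mer random double-stranded DNA library for 30 min at room temperature in Tris/NaCl/DTT/glycerol buffer, washed, crosslinked with 0.1% formaldehyde, ligated by proximity, amplified by PCR and sequenced. Dividing each hexamer's read frequency for a factor by its frequency for the tag-only sample gives the binding signal.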
# ELK1 = target: T2, ELK1 (Homo sapiens, UniProt P19419 1-428); details: protein: recombinant; tags: N-terminal GST; dsDNA, one strand shown
# T2 sequence: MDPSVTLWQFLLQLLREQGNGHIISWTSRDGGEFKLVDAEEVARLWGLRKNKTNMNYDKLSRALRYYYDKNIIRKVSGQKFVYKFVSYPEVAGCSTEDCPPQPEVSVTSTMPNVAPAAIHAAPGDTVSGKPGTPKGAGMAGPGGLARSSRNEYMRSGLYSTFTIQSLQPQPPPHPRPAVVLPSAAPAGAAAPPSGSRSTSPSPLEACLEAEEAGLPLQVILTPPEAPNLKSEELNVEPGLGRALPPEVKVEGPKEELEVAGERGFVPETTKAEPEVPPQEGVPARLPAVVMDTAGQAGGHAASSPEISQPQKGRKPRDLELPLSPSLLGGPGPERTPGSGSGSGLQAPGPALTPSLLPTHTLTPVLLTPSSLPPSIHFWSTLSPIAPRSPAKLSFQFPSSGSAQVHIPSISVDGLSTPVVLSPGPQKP
# Procedure, shortened: as §1
# GABPA = target: T3, GABPA (Homo sapiens, UniProt Q06546 1-454); details: protein: recombinant; tags: N-terminal GST; dsDNA, one strand shown
# T3 sequence: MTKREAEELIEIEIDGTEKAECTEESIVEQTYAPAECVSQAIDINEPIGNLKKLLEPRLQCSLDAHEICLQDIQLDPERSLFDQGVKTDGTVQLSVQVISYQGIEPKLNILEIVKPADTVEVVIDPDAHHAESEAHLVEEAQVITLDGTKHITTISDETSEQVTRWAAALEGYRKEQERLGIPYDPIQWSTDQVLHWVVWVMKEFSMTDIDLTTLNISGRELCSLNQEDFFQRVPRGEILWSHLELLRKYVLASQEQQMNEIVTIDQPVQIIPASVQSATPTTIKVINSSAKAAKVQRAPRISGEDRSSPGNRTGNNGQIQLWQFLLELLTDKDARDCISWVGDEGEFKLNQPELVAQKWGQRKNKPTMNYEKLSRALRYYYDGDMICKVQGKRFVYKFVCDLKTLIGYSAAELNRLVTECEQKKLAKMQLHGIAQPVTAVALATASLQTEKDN
# Procedure, shortened: as §1
# ERG = target: T4, ERG (Homo sapiens, UniProt P11308 1-479); details: protein: recombinant; tags: N-terminal GST; dsDNA, one strand shown
# T4 sequence: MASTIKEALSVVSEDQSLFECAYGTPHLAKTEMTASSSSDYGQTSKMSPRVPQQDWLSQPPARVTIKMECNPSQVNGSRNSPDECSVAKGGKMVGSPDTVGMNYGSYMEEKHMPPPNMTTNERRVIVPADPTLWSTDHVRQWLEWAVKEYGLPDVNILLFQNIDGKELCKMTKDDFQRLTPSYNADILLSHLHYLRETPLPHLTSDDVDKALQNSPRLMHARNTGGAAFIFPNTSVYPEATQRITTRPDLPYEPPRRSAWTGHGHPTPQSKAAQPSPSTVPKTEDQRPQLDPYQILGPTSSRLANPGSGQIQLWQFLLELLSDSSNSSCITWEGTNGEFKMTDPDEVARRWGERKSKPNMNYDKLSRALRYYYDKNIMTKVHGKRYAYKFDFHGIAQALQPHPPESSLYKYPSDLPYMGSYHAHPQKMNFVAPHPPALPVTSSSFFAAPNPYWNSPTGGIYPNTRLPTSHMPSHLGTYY
# Procedure, shortened: as §1
# ELF1 = ELF1 (Homo sapiens, UniProt P32519 1-619); details: protein: recombinant; tags: N-terminal GST; dsDNA, one strand shown
# Sequence of ELF1 (P32519 whole entry): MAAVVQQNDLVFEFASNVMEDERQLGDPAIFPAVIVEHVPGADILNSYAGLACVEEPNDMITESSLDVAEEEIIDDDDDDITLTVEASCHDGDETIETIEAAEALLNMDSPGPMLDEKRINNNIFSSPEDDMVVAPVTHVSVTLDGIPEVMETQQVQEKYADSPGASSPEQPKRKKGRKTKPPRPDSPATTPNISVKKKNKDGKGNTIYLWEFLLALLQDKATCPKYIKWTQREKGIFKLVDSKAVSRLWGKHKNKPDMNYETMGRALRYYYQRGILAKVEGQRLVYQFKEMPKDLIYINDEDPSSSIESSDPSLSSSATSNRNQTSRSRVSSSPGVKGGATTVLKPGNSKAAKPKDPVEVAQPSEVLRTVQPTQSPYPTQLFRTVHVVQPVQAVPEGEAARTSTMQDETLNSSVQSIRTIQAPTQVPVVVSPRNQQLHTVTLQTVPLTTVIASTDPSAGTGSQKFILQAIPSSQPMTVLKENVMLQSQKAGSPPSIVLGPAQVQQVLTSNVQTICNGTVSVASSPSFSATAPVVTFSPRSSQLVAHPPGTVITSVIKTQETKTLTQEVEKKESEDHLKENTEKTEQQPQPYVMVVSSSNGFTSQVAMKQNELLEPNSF
# Procedure, shortened: as §1
# EHF = target: T5, EHF (Homo sapiens, UniProt Q9NZC4 1-300); details: protein: recombinant; tags: N-terminal GST; dsDNA, one strand shown
# T5 sequence: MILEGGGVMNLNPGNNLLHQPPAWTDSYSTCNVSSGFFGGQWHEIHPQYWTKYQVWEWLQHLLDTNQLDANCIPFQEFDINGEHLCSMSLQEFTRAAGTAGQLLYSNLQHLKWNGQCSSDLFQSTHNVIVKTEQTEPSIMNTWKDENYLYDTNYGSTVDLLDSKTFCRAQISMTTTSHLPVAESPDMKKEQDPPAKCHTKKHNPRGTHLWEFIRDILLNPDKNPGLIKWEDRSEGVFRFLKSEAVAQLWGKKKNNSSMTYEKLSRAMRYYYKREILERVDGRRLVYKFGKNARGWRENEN
# Procedure, shortened: as §1
# SPI1 = SPI1 (Homo sapiens, UniProt P17947 1-270); details: protein: recombinant; tags: N-terminal GST; dsDNA, one strand shown
# Procedure, shortened: as §1
# SPIB = SPIB (Homo sapiens, UniProt Q01892 1-262); details: protein: recombinant; tags: N-terminal GST; dsDNA, one strand shown
# Sequence of SPIB (Q01892 whole entry): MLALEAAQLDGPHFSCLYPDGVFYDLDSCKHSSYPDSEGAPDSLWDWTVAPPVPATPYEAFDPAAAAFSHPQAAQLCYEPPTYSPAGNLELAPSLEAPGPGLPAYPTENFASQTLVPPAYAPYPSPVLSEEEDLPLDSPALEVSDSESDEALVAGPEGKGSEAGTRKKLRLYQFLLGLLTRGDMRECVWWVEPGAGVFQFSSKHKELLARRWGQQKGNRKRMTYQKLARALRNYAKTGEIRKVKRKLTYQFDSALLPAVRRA
# Procedure, shortened: as §1
# ELK3 = target: T6, ELK3 (Homo sapiens, UniProt P41970 1-407); details: protein: recombinant; tags: N-terminal GST; dsDNA, one strand shown
# T6 sequence: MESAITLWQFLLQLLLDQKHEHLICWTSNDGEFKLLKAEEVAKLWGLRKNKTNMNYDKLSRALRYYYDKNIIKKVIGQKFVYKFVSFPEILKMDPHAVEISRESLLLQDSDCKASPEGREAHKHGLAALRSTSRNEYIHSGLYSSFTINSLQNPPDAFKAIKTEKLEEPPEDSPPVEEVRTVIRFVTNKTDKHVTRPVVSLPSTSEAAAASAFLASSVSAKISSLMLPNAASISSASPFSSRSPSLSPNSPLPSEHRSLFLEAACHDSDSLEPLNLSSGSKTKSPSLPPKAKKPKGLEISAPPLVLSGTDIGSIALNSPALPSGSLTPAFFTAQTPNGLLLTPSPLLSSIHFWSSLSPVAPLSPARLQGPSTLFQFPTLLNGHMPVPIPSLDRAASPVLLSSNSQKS
# Procedure, shortened: as §1
# FEV = target: T7, FEV (Homo sapiens, UniProt Q99581 1-238); details: protein: recombinant; tags: N-terminal GST; dsDNA, one strand shown
# T7 sequence: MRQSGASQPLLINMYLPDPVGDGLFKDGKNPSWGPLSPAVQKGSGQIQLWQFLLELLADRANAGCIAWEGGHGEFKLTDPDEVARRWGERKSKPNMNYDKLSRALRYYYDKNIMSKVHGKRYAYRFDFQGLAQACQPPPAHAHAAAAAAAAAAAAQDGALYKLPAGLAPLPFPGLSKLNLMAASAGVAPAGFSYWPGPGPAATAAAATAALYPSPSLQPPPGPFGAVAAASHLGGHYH
# Procedure, shortened: as §1
# ETV5 = ETV5 (Homo sapiens, UniProt P41161 1-510); details: protein: recombinant; tags: N-terminal GST; dsDNA, one strand shown
# Sequence of ETV5 (P41161 whole entry): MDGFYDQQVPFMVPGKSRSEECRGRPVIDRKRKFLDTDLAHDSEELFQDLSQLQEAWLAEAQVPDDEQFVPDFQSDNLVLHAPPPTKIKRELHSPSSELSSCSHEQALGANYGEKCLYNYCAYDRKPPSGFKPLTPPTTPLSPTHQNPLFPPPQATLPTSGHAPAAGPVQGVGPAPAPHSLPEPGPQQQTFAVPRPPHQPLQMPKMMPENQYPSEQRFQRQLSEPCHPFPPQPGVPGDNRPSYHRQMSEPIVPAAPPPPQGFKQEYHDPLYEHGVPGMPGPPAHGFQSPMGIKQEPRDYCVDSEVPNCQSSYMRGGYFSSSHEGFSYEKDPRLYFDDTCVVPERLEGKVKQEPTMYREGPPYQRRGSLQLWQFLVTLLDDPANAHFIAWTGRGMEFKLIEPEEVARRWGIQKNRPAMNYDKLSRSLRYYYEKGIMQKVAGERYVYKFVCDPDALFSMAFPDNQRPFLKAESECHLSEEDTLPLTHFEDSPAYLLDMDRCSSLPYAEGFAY
# Procedure, shortened: as §1
# HSF1 = HSF1 (Homo sapiens, UniProt Q00613 1-529); details: protein: recombinant; tags: N-terminal GST; chain copies: 3; dsDNA, one strand shown
# Sequence of HSF1 (Q00613 whole entry): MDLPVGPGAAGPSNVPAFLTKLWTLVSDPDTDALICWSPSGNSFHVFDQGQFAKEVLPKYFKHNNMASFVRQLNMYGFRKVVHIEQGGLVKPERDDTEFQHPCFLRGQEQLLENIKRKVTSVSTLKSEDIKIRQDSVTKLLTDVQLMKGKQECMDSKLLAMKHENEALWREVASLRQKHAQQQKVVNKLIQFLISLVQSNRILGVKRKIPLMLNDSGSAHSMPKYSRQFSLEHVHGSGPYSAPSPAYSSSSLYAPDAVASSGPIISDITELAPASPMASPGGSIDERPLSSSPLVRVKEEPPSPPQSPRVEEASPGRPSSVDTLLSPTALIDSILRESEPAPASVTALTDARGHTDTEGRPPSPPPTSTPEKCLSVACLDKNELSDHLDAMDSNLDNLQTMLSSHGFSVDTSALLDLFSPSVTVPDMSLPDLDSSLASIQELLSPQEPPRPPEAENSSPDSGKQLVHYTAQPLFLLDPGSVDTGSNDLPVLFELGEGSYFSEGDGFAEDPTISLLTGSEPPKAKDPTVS
# Procedure, shortened: as §1
# SPIC = target: T8, SPIC (Homo sapiens, UniProt Q8N5J4 1-248); details: protein: recombinant; tags: N-terminal GST; dsDNA, one strand shown
# T8 sequence: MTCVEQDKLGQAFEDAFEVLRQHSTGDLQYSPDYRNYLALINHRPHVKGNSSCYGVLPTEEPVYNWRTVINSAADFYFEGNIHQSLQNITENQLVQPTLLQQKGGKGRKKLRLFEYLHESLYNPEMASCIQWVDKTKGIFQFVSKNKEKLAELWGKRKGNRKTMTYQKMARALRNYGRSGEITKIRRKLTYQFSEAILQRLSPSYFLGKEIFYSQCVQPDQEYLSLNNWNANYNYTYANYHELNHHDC
# Procedure, shortened: as §1
# ELF4 = ELF4 (Homo sapiens, UniProt Q99607 1-663); details: protein: recombinant; tags: N-terminal GST; dsDNA, one strand shown
# Sequence of ELF4 (Q99607 whole entry): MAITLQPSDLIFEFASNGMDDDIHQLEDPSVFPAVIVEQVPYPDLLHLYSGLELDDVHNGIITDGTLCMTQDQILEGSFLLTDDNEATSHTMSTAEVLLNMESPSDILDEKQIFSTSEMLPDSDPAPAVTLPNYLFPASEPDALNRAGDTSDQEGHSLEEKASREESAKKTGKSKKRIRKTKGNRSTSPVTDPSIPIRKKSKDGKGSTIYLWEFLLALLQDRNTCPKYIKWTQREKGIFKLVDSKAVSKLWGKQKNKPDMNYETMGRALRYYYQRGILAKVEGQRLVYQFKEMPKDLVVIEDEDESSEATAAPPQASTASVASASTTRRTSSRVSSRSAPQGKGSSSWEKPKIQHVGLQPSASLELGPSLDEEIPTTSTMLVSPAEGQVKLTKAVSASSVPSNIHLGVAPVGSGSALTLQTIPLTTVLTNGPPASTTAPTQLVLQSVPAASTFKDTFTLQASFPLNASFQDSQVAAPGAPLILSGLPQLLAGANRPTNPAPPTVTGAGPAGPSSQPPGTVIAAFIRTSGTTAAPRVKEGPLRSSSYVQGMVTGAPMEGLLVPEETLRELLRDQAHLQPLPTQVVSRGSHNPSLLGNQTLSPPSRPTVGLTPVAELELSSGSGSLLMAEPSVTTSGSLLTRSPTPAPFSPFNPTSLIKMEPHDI
# Procedure, shortened: as §1
# ELK4 = target: T9, ELK4 (Homo sapiens, UniProt P28324-2 1-405); details: protein: recombinant; tags: N-terminal GST; dsDNA, one strand shown
# T9 sequence: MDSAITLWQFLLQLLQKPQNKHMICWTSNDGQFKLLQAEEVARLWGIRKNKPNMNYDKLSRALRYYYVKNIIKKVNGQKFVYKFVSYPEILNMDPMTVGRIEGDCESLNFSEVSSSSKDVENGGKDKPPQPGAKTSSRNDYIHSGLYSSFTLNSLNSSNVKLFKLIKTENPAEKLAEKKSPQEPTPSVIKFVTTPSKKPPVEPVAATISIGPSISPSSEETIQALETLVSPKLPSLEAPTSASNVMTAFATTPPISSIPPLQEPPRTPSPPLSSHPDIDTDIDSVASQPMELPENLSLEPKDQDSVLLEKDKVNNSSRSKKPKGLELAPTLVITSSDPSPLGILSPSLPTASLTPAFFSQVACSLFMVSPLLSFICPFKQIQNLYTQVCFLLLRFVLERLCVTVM
# Procedure, shortened: as §1
# ETV2 = target: T10, ETV2 (Homo sapiens, UniProt O00321 1-342); details: protein: recombinant; tags: N-terminal GST; dsDNA, one strand shown
# T10 sequence: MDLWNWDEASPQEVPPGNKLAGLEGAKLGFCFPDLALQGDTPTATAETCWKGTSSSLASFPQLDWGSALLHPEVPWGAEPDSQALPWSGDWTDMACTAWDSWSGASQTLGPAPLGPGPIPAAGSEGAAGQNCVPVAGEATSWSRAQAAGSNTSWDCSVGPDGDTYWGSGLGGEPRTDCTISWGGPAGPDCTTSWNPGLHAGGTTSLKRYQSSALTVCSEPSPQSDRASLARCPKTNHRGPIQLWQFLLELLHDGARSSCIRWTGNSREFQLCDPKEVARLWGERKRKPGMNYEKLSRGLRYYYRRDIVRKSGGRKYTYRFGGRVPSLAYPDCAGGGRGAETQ
# Procedure, shortened: as §1
# ELF3 = target: T11, ELF3 (Homo sapiens, UniProt P78545 1-371); details: protein: recombinant; tags: N-terminal GST; dsDNA, one strand shown
# T11 sequence: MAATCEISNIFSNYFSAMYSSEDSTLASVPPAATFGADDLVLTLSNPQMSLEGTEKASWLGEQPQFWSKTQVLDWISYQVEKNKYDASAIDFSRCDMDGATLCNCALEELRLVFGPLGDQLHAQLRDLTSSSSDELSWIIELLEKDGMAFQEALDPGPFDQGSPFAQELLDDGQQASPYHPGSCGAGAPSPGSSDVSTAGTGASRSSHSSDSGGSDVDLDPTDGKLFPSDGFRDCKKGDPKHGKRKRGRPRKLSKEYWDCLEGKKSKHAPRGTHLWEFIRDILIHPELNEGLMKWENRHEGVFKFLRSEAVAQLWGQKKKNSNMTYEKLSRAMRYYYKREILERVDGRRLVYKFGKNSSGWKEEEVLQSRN
# Procedure, shortened: as §1
# CRX = CRX (Homo sapiens, UniProt O43186 1-299); details: protein: recombinant; tags: N-terminal GST; dsDNA, one strand shown
# Sequence of CRX (O43186 whole entry): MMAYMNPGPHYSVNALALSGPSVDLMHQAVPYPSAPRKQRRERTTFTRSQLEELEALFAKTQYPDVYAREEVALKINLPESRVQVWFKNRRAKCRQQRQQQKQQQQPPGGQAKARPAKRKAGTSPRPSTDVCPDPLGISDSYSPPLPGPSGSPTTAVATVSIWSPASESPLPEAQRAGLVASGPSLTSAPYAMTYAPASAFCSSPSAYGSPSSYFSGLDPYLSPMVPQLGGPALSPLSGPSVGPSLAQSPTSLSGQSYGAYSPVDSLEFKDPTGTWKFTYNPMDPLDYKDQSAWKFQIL
# Procedure, shortened: as §1
# ETV1 = ETV1 (Homo sapiens, UniProt P50549 1-477); details: protein: recombinant; tags: N-terminal GST; dsDNA, one strand shown
# Sequence of ETV1 (P50549 whole entry): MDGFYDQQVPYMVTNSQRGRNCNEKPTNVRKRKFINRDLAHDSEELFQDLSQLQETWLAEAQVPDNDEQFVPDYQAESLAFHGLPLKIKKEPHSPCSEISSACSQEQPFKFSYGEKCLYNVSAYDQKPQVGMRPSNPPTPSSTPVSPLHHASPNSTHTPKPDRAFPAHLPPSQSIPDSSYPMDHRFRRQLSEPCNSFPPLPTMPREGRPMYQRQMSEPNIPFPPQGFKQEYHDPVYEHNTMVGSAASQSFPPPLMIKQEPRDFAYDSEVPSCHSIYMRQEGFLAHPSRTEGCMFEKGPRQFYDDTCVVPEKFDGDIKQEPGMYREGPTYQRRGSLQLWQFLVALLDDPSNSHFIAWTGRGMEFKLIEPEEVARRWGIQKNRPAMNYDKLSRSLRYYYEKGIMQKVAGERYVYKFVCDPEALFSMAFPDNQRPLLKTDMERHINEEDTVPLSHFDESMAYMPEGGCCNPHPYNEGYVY
# Procedure, shortened: as §1
sequence,measurement,setting,value
TATATA,binding signal,FLI1,"1.23 fold enrichment (6-mer frequency, TF over GST control)"
same,binding signal,ELK1,"1.37 fold enrichment (6-mer frequency, TF over GST control)"
same,binding signal,GABPA,"1.26 fold enrichment (6-mer frequency, TF over GST control)"
same,binding signal,ERG,"1.3 fold enrichment (6-mer frequency, TF over GST control)"
same,binding signal,ELF1,"1.32 fold enrichment (6-mer frequency, TF over GST control)"
same,binding signal,EHF,"1.32 fold enrichment (6-mer frequency, TF over GST control)"
same,binding signal,SPI1,"1.21 fold enrichment (6-mer frequency, TF over GST control)"
same,binding signal,SPIB,"1.49 fold enrichment (6-mer frequency, TF over GST control)"
same,binding signal,ELK3,"1.17 fold enrichment (6-mer frequency, TF over GST control)"
same,binding signal,FEV,"1.21 fold enrichment (6-mer frequency, TF over GST control)"
same,binding signal,ETV5,"1.28 fold enrichment (6-mer frequency, TF over GST control)"
same,binding signal,HSF1,"1.42 fold enrichment (6-mer frequency, TF over GST control)"
same,binding signal,SPIC,"1.21 fold enrichment (6-mer frequency, TF over GST control)"
same,binding signal,ELF4,"1.31 fold enrichment (6-mer frequency, TF over GST control)"
same,binding signal,ELK4,"1.38 fold enrichment (6-mer frequency, TF over GST control)"
same,binding signal,ETV2,"1.08 fold enrichment (6-mer frequency, TF over GST control)"
same,binding signal,ELF3,"1.35 fold enrichment (6-mer frequency, TF over GST control)"
same,binding signal,CRX,"1.63 fold enrichment (6-mer frequency, TF over GST control)"
same,binding signal,ETV1,"1.18 fold enrichment (6-mer frequency, TF over GST control)"
